# Measured values reported in the supplement of paper PMC6411743.
# ± gives the standard deviation of the averaged measurements. Targets with the largest changes are over-represented here; the source holds about 5,400 in all.
# Compound: Nc1nc2c(ncn2[C@@H]2O[C@H](COP(=O)(O)OP(=O)(O)OP(=O)(O)O)[C@@H](O)[C@H]2O)c(=O)[nH]1 [guanosine triphosphate]
# Assay: NP40-soluble protein abundance relative to vehicle (solubility fold change) (ratio); higher = more soluble protein in presence of GTP
# Protocol: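 Solubility proteome profiling in Jurkat crude lysate. Lysate was treated with Mg-GTP (0.1-10 mM) for 10 min at room temperature and 3 min at 37 °C, then solubilised with 0.8% NP40 and benzonase, followed by ultracentrifugation. Proteins were quantified by TMT10 LC-MS/MS; the value is the NP40-soluble abundance relative to the NP40-processed vehicle, from 3 independent experiments.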
# UniProt Q9NVR5, sequence (Q9NVR5 whole entry): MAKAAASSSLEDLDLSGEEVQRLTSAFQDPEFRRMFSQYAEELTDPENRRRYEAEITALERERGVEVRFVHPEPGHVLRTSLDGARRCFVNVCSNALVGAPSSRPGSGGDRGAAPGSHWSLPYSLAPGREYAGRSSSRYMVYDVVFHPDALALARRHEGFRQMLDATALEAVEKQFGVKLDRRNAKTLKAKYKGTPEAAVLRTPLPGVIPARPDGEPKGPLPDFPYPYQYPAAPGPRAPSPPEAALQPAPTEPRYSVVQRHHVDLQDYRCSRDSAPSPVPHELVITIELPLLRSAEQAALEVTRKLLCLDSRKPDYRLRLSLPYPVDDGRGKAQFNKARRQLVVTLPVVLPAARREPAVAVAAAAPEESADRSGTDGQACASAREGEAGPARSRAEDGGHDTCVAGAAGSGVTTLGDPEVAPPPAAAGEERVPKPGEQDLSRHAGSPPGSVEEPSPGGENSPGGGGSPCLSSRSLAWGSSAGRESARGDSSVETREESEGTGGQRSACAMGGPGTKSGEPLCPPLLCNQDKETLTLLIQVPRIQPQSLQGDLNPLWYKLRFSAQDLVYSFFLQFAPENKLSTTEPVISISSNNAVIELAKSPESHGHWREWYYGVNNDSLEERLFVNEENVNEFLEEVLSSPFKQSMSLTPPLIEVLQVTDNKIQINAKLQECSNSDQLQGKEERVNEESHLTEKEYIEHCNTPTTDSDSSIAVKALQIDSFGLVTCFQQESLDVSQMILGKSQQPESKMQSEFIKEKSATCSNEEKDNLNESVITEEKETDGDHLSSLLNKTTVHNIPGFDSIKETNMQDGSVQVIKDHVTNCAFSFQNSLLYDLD
# UniProt Q9C073, sequence (Q9C073 whole entry): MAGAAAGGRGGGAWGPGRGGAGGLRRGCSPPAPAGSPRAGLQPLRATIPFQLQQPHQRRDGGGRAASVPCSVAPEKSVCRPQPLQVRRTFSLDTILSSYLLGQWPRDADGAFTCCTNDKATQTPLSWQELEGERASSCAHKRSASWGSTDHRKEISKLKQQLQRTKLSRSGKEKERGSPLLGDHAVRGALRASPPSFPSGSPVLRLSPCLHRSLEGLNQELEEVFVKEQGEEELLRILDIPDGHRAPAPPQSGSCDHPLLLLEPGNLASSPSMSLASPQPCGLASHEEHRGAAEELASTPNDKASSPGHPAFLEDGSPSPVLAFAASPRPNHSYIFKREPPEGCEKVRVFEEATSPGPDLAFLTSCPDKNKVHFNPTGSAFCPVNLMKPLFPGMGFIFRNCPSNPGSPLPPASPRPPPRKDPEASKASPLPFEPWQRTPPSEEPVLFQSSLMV
# UniProt Q96ES7, sequence (Q96ES7 whole entry): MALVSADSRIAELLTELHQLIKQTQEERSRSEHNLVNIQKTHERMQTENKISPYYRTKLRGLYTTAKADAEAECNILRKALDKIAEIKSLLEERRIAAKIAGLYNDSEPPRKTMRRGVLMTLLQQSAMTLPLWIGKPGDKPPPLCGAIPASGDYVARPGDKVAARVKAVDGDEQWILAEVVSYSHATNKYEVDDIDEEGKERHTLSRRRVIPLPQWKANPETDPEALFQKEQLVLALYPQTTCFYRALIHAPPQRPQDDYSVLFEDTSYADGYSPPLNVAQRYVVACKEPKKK
# UniProt Q9NX24, sequence (Q9NX24 whole entry): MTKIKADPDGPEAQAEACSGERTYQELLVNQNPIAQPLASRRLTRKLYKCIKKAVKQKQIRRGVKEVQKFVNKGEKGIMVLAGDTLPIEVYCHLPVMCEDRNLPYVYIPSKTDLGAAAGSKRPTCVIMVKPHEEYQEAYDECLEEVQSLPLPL
Target,NP40-soluble protein abundance (concentration: 0.1mM),NP40-soluble protein abundance (concentration: 0.5mM),NP40-soluble protein abundance (concentration: 1mM),NP40-soluble protein abundance (concentration: 2mM),NP40-soluble protein abundance (concentration: 4mM),NP40-soluble protein abundance (concentration: 6mM),NP40-soluble protein abundance (concentration: 8mM),NP40-soluble protein abundance (concentration: 10mM)
UniProt Q96ES7,1.21 ± 0.22,1.12 ± 0.13,1.25 ± 0.19,1.14 ± 0.12,1.26 ± 0.11,1.17 ± 0.11,1.38 ± 0.32,1.12 ± 0.096
UniProt Q9NVR5,0.928 ± 0.076,0.944 ± 0.078,0.923 ± 0.048,0.885 ± 0.16,0.866 ± 0.12,0.931 ± 0.13,0.869 ± 0.086,0.906 ± 0.082
NHP2 (UniProt Q9NX24),0.959 ± 0.056,0.942 ± 0.054,1.02 ± 0.069,1.09 ± 0.067,1.2 ± 0.096,1.39 ± 0.16,1.45 ± 0.16,1.75 ± 0.35
FAM117A (UniProt Q9C073),1.31 ± 0.14,0.983 ± 0.018,1.28 ± 0.084,1.03 ± 0.024,1.1204 ± 7.8e-05,1.02 ± 0.037,1.1 ± 0.056,1.12 ± 0.086
UniProt Q9HD33|Q9HD33-2,1.01 ± 0.017,1.16 ± 0.087,1.34 ± 0.23,1.55 ± 0.39,1.7 ± 0.52,1.86 ± 0.49,2.03 ± 0.59,2.05 ± 0.64
